This is an account of results in PubChem BioAssay (NCI).

Compounds without any hit were thinned out: in the full panel of roughly 83,000, 20% have a hit.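 A percent growth of 40 corresponds to 60% growth inhibition; 0 means no net growth; -100 means all cells died. Active threshold: below 10.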 Unmarked numbers belong to inactive results. Activity calls are given as the source filed them.

Test in all cases: NCI-60 one-dose screen, 48 h (100 = growth as untreated, 0 = no growth, -100 = all killed)
Holding throughout (settings): 10 µM unless noted

The subject of test [1] is NCI-H226 lung.
For test [2], the system named is NCI-H322M lung.
Test [3] concerns HOP-62 NSCLC.
Test [4] deals with HOP-92 NSCLC.
Test [5] has as its system NCI-H522 lung.
The test system of test [6] is A549/ATCC NSCLC.
Test [7] relates to 786-0 renal.
In test [8] the test system is COLO 205 colon.
Test [9] relates to DU-145 prostate.
The subject of test [10] is K-562 leukemia.
The subject of test [11] is MALME-3M melanoma.
In test [12] the test system is MDA-MB-231 breast.
For test [13], the system named is RXF 393 renal.
Test [14] deals with SF-268 CNS.
Test [15] relates to SF-295 CNS.
Test [16] relates to SF-539 CNS.
Test [17] concerns UACC-257 melanoma.
The subject of test [18] is M14 melanoma.
Test [19] relates to NCI-H460 lung.

For `O=C(Nc1ccc(-n2cc(-c3ccncc3)c(-c3ccc(O)c(Cl)c3)n2)cc1)c1ccc(Cl)c(Cl)c1`, the growth in test [1] was 74.6%; in test [2] it was 71.5%; in test [3], 27.5%; in test [4], 14.9%; in test [5] it was 26.3%; in [6], 33.1%. Moreover, the growth was -41.6% (active) in [7]; 64.9% in [8]; 46.1% in test [9]; 11.7% in test [10]; 46.8% in test [11]; -33.8% (active) in test [12]. For the same compound, the growth is -83.2% (active) in test [13]; 54.5% in [14]; -16.3% (active) in test [15]; 10.6% in test [16]; 69.5% in [17]; -35.7% (active) in test [18].
On to `COc1ccc2c(c1)OC(N(C(C)=O)C(C)=O)=C(C#N)C2c1ccc(F)cc1` (stereo not given), for which the growth was 75.2% in test [1]; 48.8% in [2]; 39.2% in test [3]; 15.8% in test [19]; 63.4% in test [4]; -5.26% (active) in [5]. Besides, the growth was 45.1% in test [6]; 28.9% in test [7]; 30.2% in test [8]; 37.9% in test [9]; 10.2% in [10]; 62.5% in test [11]. Further, the growth in test [12] is 53.1%; in test [13], -2.33% (active); in [14] it was 54.1%; in test [15] it was 18.3%; in test [16], 13.9%; in test [17] it was 63%. In addition, in test [18], the growth was 20.5%.
`O=C(O)c1cccc2oc(-c3ccccc3O)nc12`: the growth was 63% in test [1]; 58.7% in test [2]; 43.6% in test [3]; 25.2% in test [19]; 48.8% in [4]; 31.4% in test [5]. For the same compound, the growth is 42% in test [6]; 59.5% in test [7]; 12.4% in test [8]; 63.6% in test [9]; 60.9% in [10]; 70.9% in test [11]. The growth was 51.9% in test [12]; 61% in [13]; 45% in test [14]; 31.7% in test [15]; 50% in test [16]; 80.2% in test [17]. The growth in test [18] is 54.8%.
As to `CC(=O)Nc1ccc([I+]c2ccc([N+](=O)[O-])cc2)cc1`, the growth is 79.9% in [1]; 94.8% in test [2]; 96.4% in test [3]; 90.5% in test [4]; 46.5% in test [5]; 98.9% in [6]. Further, the growth in test [7] was 98.3%; in test [8], 63.4%; in test [9] it was 107%; in test [10], 69.3%; in test [11] it was 43.6%; in test [12], 113%. Besides, the growth in test [13] is 129%; in test [14], 99.4%; in test [15], 118%; in test [16], 101%; in test [17], 90.4%; in [18] it was 83%.
On to `O=C(NCCNc1nccc(-c2c(-c3cccc(O)c3)nc3sccn23)n1)Nc1cccc(C(F)(F)F)c1`, for which the growth in [1] was 97%; in test [2] it was 76.8%; in [3], 83.5%; in test [19], 80.1%; in test [4], 54.5%; in [5], -5.9% (active). In addition, the growth in test [6] was 39.3%; in test [7], 79.4%; in test [8] it was 53.2%; in [9], 89%; in test [10] it was 70.6%; in [11] it was 23.6%. For the same compound, the growth in [12] was 37.7%; in [13], 26.3%; in test [14], 26.2%; in test [15] it was 75.5%; in [16] it was 98.5%; in test [17], 25.3%. Besides, the growth in test [18] was -21.7% (active).
Regarding `CCOC(=O)NNc1nncc2ccccc12`, the growth in test [1] was 104%; in test [2], 102%; in test [3], 102%; in [19] it was 110%; in test [4] it was 95.1%; in test [5] it was 103%. For the same compound, the growth was 104% in test [6]; 99.1% in [7]; 115% in [9]; 81.9% in test [10]; 99.5% in test [11]; 101% in test [12]. The growth in [13] is 109%; in test [14], 107%; in test [15] it was 103%; in test [16], 108%; in test [17] it was 93.3%; in test [18] it was 108%.
Regarding `CC(CN(C)C)CN1c2ccccc2CCc2ccccc21` (stereo not given), the growth in test [1] was 100%; in test [2], 77.1%; in [3], 96.4%; in test [19] it was 103%; in test [4], 38.9%; in test [5], 80.2%. The growth was 94.4% in test [6]; 64.3% in test [7]; 46.1% in [8]; 106% in test [9]; 65.4% in test [10]; 88.8% in [11]. In addition, the growth in test [12] is 85.9%; in test [14], 93%; in test [15] it was 87.5%; in test [16], 90.5%; in test [17], 105%; in [18], 52.3%.
As to `COc1ccc(-c2[nH]c3ccccc3c2/C=C(\C#N)S(=O)(=O)c2ccccc2)cc1`, the growth is 65.2% in [1]; 61.9% in [2]; 35.5% in [3]; 3.97% (active) in [19]; 65.5% in [4]; 26.8% in test [5]. Besides, the growth in [6] is 33.9%; in test [7] it was 22.1%; in [8], -39.4% (active); in test [9] it was 12.3%; in [10] it was 33.8%; in test [11], 73.6%. For the same compound, the growth in test [12] was 31.5%; in [13], -12.2% (active); in test [14] it was 45.1%; in test [15], -11.5% (active); in [16] it was -30.7% (active); in [17] it was 73.2%. For the same compound, in [18], the growth was 20.2%.
`Fc1cccc(F)c1C#Cc1ccc2cccnc2c1`: the growth is 101% in test [1]; 89.8% in test [2]; 89.5% in test [3]; 86% in test [19]; 82.4% in [4]; 75.8% in [5]. Besides, the growth in test [6] was 82.6%; in [7], 113%; in test [8], 96.4%; in test [9] it was 96.5%; in test [11], 90.3%; in test [12], 78%. For the same compound, the growth is 101% in test [13]; 88.6% in test [14]; 101% in [15]; 102% in [16]; 88.2% in [17]; 95.7% in [18].
As for `C=C1C(=O)O[C@H]2[C@H]1CC/C(COC(=O)CCCC(=O)OC/C1=C/CC[C@@]3(C)O[C@H]3[C@H]3OC(=O)C(=C)[C@@H]3CC1)=C\CC[C@@]1(C)O[C@@H]21`, the growth was -44.4% (active) in test [1]; 90% in test [2]; 79.6% in test [3]; 64.5% in test [19]; -43% (active) in test [4]; -80.3% (active) in [5]. For the same compound, the growth in test [6] was 73.5%; in test [7], -34.1% (active); in test [8] it was -44.9% (active); in test [9], 20.8%; in test [10], 7.38% (active); in test [11], -8.44% (active). Besides, the growth is 2.73% (active) in [12]; -74.2% (active) in test [13]; 44.2% in test [14]; 78.3% in test [15]; 0.465% (active) in test [16]; -39.9% (active) in test [17]. Besides, the growth in test [18] was -33.1% (active).
On to `O=C1OC(N(Cc2ccc(Cl)cc2)c2ccccc2)c2ccccc21` (stereo not given), for which the growth is 92.9% in [1]; 89.6% in test [2]; 88.9% in [3]; 111% in test [19]; 100% in test [4]; 65.8% in test [5]. The growth was 90.5% in test [6]; 91% in [7]; 109% in test [9]; 87% in [10]; 104% in test [11]; 84.8% in test [12]. Besides, the growth in [13] was 125%; in [14], 105%; in test [15], 104%; in test [16] it was 99.7%; in [17], 105%; in test [18], 104%.
Regarding `Nc1ncnc2c1ccn2-c1cccc(NC(=O)c2cccc(C(F)(F)F)c2)c1`, the growth in test [1] was 70.2%; in test [2] it was 55.8%; in [3], 91.7%; in test [19] it was 45.8%; in test [4], -1.72% (active); in test [5] it was 56.2%. Also, the growth in [6] is 50.7%; in test [7], 101%; in test [8] it was 75.7%; in test [9], 81.8%; in test [10], 59%; in test [11], 98.4%. The growth in test [12] was 58.4%; in test [13], 58.5%; in test [14], 67.5%; in test [15], 36.4%; in test [16], 64.4%; in [17] it was 93.2%. The growth in test [18] was 83.9%.
`CC1(C)N=C(N)N=C(N)N1c1cccc(CCCCc2ccccc2)c1`: the growth in test [1] is 25.9%; in test [2] it was 21.6%; in [3], -23.5% (active); in [19] it was 0.878% (active); in [4], -30.8% (active); in test [5] it was -42.1% (active). In addition, the growth in test [6] was -6.95% (active); in test [7] it was -48.4% (active); in test [8] it was -84.7% (active); in test [9] it was 31.1%; in test [10], -44.7% (active); in test [11], -1.54% (active). Besides, the growth is 45.4% in test [12]; 10.8% in [14]; 3.96% (active) in test [15]; 4.72% (active) in test [16]; -34.8% (active) in test [17]; 6.98% (active) in test [18].
